# Data: PubChem BioAssay (NCATS)
# Results filed as inconclusive are left out. Unmarked numbers belong to inactive results. Calls of active or inactive are those of the source. The call rests on the fitted dose curve; in most records, active means well fitted cell-killing curve with a large enough effect; inconclusive means small, poorly fitted or top-dose-only effect, or effect the other way; inactive means no such curve, though single readings can be large or run the other way.
# Test: Viability qHTS for spleen associated tyrosine kinase inhibitor (SYKi) naive MV4-11 cells (AID 1963823); further: nearly all actives have a fitted effect of over 40% in size
# Settings: MV4-11 AML viability, CellTiter-Glo luminescence, 72 h; series mostly up to 45 µM
# In short: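 qHTS, SYK inhibitor-naive MV4-11; 500 cells/well; 72 hr compound exposure, 37 C; CellTiter-Glo added, 10 min RT; luminescence read.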
# Potency means the concentration at half of the fitted maximal effect.
Structure (SMILES),Potency,viability (% of control)
CC(C)C1NC(=O)CNC(=O)C2CCCN2C(=O)C(Cc2c[nH]c3ccccc23)NC(=O)CNC(=O)C(C(O)c2ccc(O)cc2)NC(=O)CNC1=O (stereo not given),inactive,–
CC1CCC2(NC1)OC1C(O)C3C4CCC5CC(O[C@@H]6O[C@H](CO)[C@@H](O)[C@H](O)[C@H]6O[C@@H]6O[C@@H](C)[C@H](O)[C@@H](O)[C@H]6O)CCC5(C)C4CCC3(C)C1C2C (stereo not given in full),inactive,–
CC(=O)O[C@H]1[C@H](O[C@H]2[C@@H]3C=CO[C@@H](O[C@@H]4O[C@H](CO)[C@@H](O)[C@H](O)[C@H]4O)[C@@H]3[C@@]3(CO)O[C@@H]23)O[C@@H](C)[C@H](OC(=O)/C=C/c2ccccc2)[C@H]1OC(=O)/C=C/c1ccccc1,–,88.5% [at 9.25 µM]
O=C(/C=C/c1ccc(O)cc1)OCC1OC(O)C(OC2OC(CO)C(O)C(O)C2O)C(O)C1O (stereo not given),inactive,–
COc1ccc(/C=C/C(=O)O[C@@H]2[C@@H](O)[C@@H](O)[C@H](O[C@@H]3C=C(CO)[C@H]4[C@H](O[C@@H]5O[C@H](CO)[C@@H](O)[C@H](O)[C@H]5O)OC=C[C@H]43)O[C@H]2C)cc1O,inactive,–
CC(/C=C/C1(O)C(C)(C)CC(O)CC1(C)O)OC1OC(CO)C(O)C(O)C1O (stereo not given),inactive,–
CCN(CC)CCOc1ccc2c(c1)C(=O)c1cc(OCCN(CC)CC)ccc1-2,13.3 µM (active),–
CC1(C)CC[C@]2(C(=O)O[C@@H]3O[C@H](CO)[C@@H](O)[C@H](O)[C@H]3O)CC[C@]3(C)C(=CCC4[C@@]5(C)C[C@@H](O)[C@H](O)[C@](C)(C(=O)O)C5CC[C@]43C)C2C1O (stereo not given in full),inactive,–
COc1cc2c(NC3CCN(C(C)C)CC3)nc(N3CCC(F)(F)CC3)nc2cc1OCCCN1CCCC1,5.17 µM (active),–
C/C=C(\C)C(=O)O[C@@H]1CC2[C@@H](CC=C3C[C@@H](O[C@H]4C[C@H](OC)[C@H](O[C@H]5C[C@H](OC)[C@H](O[C@@H]6O[C@H](C)[C@@H](O[C@H]7C[C@H](OC)[C@H](O[C@@H]8O[C@H](CO)[C@@H](O)[C@H](O)[C@H]8O)[C@@H](C)O7)[C@H](OC)[C@H]6O)[C@@H](C)O5)[C@@H](C)O4)CC[C@@]32C)[C@@]2(O)CC[C@H](C(C)=O)[C@@]12C (stereo not given in full),–,53.3% [at 9.25 µM]
CC1(C)CC[C@]23CO[C@@]4(CCC5[C@@]6(C)CC[C@H](O[C@@H]7OC[C@H](O[C@@H]8O[C@H](CO)[C@@H](O)[C@H](O)[C@H]8O[C@@H]8OC[C@@H](O)[C@H](O)[C@H]8O)[C@H](O)[C@H]7O)[C@@](C)(CO)C6CC[C@@]5(C)[C@]4(C)CC2=O)[C@@H]3C1 (stereo not given in full),3.1 µM (active),–
COc1cc(/C=C/C(=O)O[C@H]2[C@H](OC(=O)/C=C/c3cc(OC)c(O)c(OC)c3)O[C@H](CO[C@@H]3O[C@H](CO)[C@@H](O)[C@H](O)[C@H]3O)[C@@H](O)[C@@H]2O)ccc1O,inactive,–
COc1c2c(c(C)c3c1C(=O)OC3)O[C@@]1(C)CCC3(C(C)(C)O)OC(=O)CC[C@]3(C)[C@H]1C2 (stereo not given in full),inactive,–
COc1cc(Br)c(Nc2nc(-c3c(C)nc4ncccn34)cs2)c(Br)c1,1.16 µM (active),–
Oc1cccc(Nc2ccnc3[nH]c4ccccc4c23)c1,1.84 µM (active),–
Clc1ccccc1CNCC1CCC(CNCc2ccccc2Cl)CC1 (stereo not given),11.6 µM (active),–
CC(=O)OC[C@]12[C@H](OC(C)=O)C(=O)[C@@H]3[C@@H](O)[C@@]14O[C@@]3(C)COC(=O)c1cccnc1[C@@H](C)[C@H](C)C(=O)O[C@@H]([C@H](O)[C@@H]2OC(C)=O)[C@]4(C)O,1.72 µM (active),–
CC(=O)O[C@@H]1[C@H](O[C@@H]2O[C@H](CO)[C@@H](O)[C@H](O)[C@H]2O)[C@@H](O[C@@H]2O[C@@H](C)[C@H](O)[C@@H](O[C@@H]3O[C@H](CO)[C@@H](O)[C@H](O)[C@H]3O)[C@H]2O)[C@H](OC(=O)[C@]23CCC(C)(C)C[C@H]2C2=CCC4[C@@]5(C)C[C@H](O)[C@H](O[C@@H]6O[C@H](C(=O)O)[C@@H](O)[C@H](O)[C@H]6O)[C@@](C)(C(=O)O)C5CC[C@@]4(C)[C@]2(C)CC3)O[C@@H]1C (stereo not given in full),–,81.2% [at 9.25 µM]
CSc1cc2c(s1)c1cnn(Cc3ccccc3F)c(=O)c1n2C,inactive,–
COc1cc(O)cc(C)c1C(=O)O[C@@H]1[C@H](O)[C@@H](CO)O[C@H]1n1ccc(=O)[nH]c1=O,2.82 µM (active),–
